The list is not random: actives were taken first. Their share in the collection is about 18%.
TDP1 cell noCPT = qHTS for Inhibitors of human tyrosyl-DNA phosphodiesterase 1 (TDP1): qHTS in cells in absence of CPT | DT40 Tdp1-/- hTDP1 cells, no CPT, ATP luminescence, 48 h | Potency, µM (titrated, usually from 46.2 µM), inactives show top-dose activity change, negative = growth inhibition, usual class: inhibitors | hit rate 15% among 420,000 | AID 686978, 2013; further: potency means the concentration at half of the fitted maximal effect; nearly all actives have a fitted effect of over 55% in size
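A cellular qHTS used chicken DT40 cells lacking endogenous Tdp1 but carrying stably transfected human TDP1. Compounds were applied without camptothecin, and cell growth kinetics were judged by ATP-dependent luminescence after ≥48 hr.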
DT40 TDP1 CPT = qHTS for Inhibitors of human tyrosyl-DNA phosphodiesterase 1 (TDP1): qHTS in cells in presence of CPT. AID 686979, 2013. Potency, µM (titrated, usually from 46.2 µM), for inactives: at the highest dose activity change, negative = growth inhibition, usual class: inhibitors. hit rate 12% among 420,000. chicken DT40 Tdp1-/-;hTDP1 cells + 20 nM CPT, ATP luminescence, 48 h; further: potency means the concentration at half of the fitted maximal effect; nearly all actives have a fitted effect of over 55% in size
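Cell growth measured by CellTiter-Glo luminescence after a minimum 48 h, 37 C compound exposure with 20 nM CPT in Tdp1-knockout DT40 cells stably expressing hTDP1, seeded 400/well; qHTS titration format.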
LDHA inh = qHTS assay for inhibitors of human lactate dehydrogenase | hit rate 0.15% among 480,000 | AID 1347041, 2019 | purified LDHA, NADH/diaphorase-resazurin fluorescence; active compounds read low | activity change, % (values are at about 110 or 230 µM); in the data active means activity change below about -30%; inconclusive means mostly about -25% to -30%;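 further: plate controls were DMSO wells for no effect and wells without enzyme for full effect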
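Remaining NADH was detected by diaphorase (0.133 mg/mL) converting 37 µM resazurin to fluorescent resorufin, read at 0 and 20 minutes. The preceding 5-minute room-temperature reaction used 2 nM LDHA, 0.2 mM sodium pyruvate and 0.06 mM NADH at pH 7.4.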
IL1B secr inh = qHTS for Inhibitors of Inflammasome Signaling: IL-1-beta AlphaLISA Primary Screen; hit rate 4.7% among 360,000; AID 743279, 2014; activity change, % at 57.5 µM; THP-1 LPS/ATP IL-1B secretion, AlphaLISA, 16 h; active compounds read low; in the data active means activity change below about -50%; inconclusive means mostly about -30% to -49%
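THP-1 cells pretreated 1 hr with compounds (up to 57.5 uM final), then stimulated with LPS (250 ng/mL final) plus ATP (1.25 mM final); secreted IL-1B measured by AlphaLISA after 16 hr, decreased signal indicating inhibition.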
RORg inh = qHTS for inhibitors of ROR gamma transcriptional activity | Nuclear receptor ROR-gamma (Mus musculus), P51450 | Drosophila S2 Gal4-RORgamma UAS-luciferase reporter, 20 h | Potency, µM (top dose mostly 53.6 µM), without a hit: at the top dose activity change, negative = inhibition, usual class: inhibitors | hit rate 5.4% among 310,000; further: potency means the concentration at half of the fitted maximal effect; nearly all actives have a fitted effect of over 60% in size
Target sequence (P51450 whole entry, looked up, the tested form may be a part): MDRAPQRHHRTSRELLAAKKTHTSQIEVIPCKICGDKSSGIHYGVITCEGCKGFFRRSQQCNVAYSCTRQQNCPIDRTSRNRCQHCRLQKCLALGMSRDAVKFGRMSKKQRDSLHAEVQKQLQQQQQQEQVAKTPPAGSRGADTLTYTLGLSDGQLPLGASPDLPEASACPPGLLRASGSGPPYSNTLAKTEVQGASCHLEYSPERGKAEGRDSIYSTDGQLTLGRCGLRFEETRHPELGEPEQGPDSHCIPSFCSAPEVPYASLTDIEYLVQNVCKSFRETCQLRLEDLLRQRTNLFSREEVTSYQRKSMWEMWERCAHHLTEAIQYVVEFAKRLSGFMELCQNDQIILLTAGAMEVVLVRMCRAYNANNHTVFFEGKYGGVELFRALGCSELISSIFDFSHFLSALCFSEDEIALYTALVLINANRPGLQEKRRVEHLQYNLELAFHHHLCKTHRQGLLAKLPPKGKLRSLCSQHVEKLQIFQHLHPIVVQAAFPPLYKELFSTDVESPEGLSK
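Using a luciferase readout, inhibitors were identified by reduced reporter activity in Drosophila cells coexpressing a copper-inducible Gal4–ROR gamma fusion and UAS-driven Photinus luciferase, incubated 20 hr after 700 uM copper sulfate.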
Gal4-VP16 FLuc = VP16 counterscreen qHTS for inhibitors of ROR gamma transcriptional activity | Drosophila S2 Gal4-VP16 UAS-luciferase, luminescence, 20 h | Potency, µM (doses to about 53.6 µM), for the others: at the top dose activity, negative = inhibition, most hits filed as inhibitors | AID 2546, 2010 | hit rate 3.5% among 310,000;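 further: Gal4-VP16 expression switched on by copper sulfate through the metallothionein promoter; potency means the concentration at half of the fitted maximal effect; nearly all actives have a fitted effect of over 50% in size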
Active calls of the source: *; ? = inconclusive; nt = not tested or not shown. Unless noted, the call rests on the fitted dose curve; in most records, active means well fitted curve in the direction sought with a large enough effect; inconclusive means small, poorly fitted or top-dose-only effect, or another doubt; inactive means no such curve, though single readings can be large; an effect the other way counts as inactive or inconclusive. Unless noted, on the % scale 0 is the no-effect control and ±100 the full control effect.

SMILES	TDP1 cell noCPT	DT40 TDP1 CPT	LDHA inh	IL1B secr inh	RORg inh	Gal4-VP16 FLuc
Cc1ccnc(NC(=O)COc2c(C)[nH]ccc2=O)c1	nt	nt	-6	nt	nt	nt
COc1ccccc1C(C)NC(=O)c1nn(C(C)C)c(=O)c2ccccc12 (stereo unspecified)	nt	nt	33	nt	nt	nt
CC(Sc1ncnc2ccccc12)C(=O)NC(N)=O (stereo unspecified)	nt	nt	5	nt	nt	nt
C1CCCCCC2(CCCCC1)OCC(CN1CCOCC1)O2 (stereo unspecified)	23µM*	?	3	7	-13%	-12%
Cc1ccc(C(=O)CCS(=O)(=O)c2ccc(F)cc2)cc1	2.9µM*	4.6µM*	-9	-28	3.2µM*	3.5µM*
O=C(Cc1ccc(NS(=O)(=O)c2ccc(F)cc2)cc1)NCc1ccccc1	23µM*	?	-2	19	26%	10%
CCN1C(=O)[C@H]2[C@@H](c3ccc(SC4CCCCC4)cc3)N3CCCC[C@@]3(C(=O)OC)[C@H]2C1=O	16µM*	15µM*	-10	0	nt	nt
COc1ccccc1/C=C/c1nc(C#N)c(NCc2ccc3c(c2)OCO3)o1	nt	nt	5	nt	nt	nt
COc1ccc(-n2[nH]c3cc(=O)n(Cc4ccccc4)c(C)c3c2=O)cc1	nt	nt	7	nt	nt	nt
C=CCOc1ccc(CNCc2ccco2)cc1OCC	nt	nt	-1	nt	nt	nt
Fc1ccc(CNc2ccn3nc(-c4ccccc4)cc3n2)cc1	?	?	3	12	nt	nt
CN(C1CCCCC1)S(=O)(=O)c1ccc2c(c1)c(=O)n(CC(=O)N1CCCCCC1)c(=O)n2C	nt	nt	4	nt	nt	nt
CC1CC(C)(C)NC(=S)N1CC(=O)NCc1ccccc1Cl (stereo unspecified)	-8%	-24%	-3	26	?	?
CCCCCCCCCCOc1ccc(C(=O)O)cc1	nt	nt	19	nt	nt	nt
COC(=O)c1ccc(NC(=O)c2ccc(NC(=O)c3ccco3)cc2)cc1	-15%	-28%	-2	92	37%	-20%
Cc1ccc2nc(SCC(=O)N3CCCC3)[nH]c2c1	-10%	-4%	5	-7	0%	-9%
COC(=O)c1cccc(NC(=O)NCC2CCN(CCc3ccc(F)cc3)CC2)c1	nt	nt	-3	nt	nt	nt
CCCCC[C@H](C)N1C[C@H](COCc2ccccc2)Oc2cc(N3CCC[C@H]3COC)ccc2S1(=O)=O	18µM*	?	-1	0	nt	nt
CC(C)(C)OC(=O)N1CCNc2ccccc2C1	-27%	-19%	2	5	4µM*	?
COc1ccc(C)cc1-n1c(SCC(=O)Nc2cc(C)on2)nc2sc(C)c(C)c2c1=O	8.2µM*	12µM*	-7	-10	21%	-6%
CCSc1nnc(-c2c[nH]c3ccccc23)o1	-23%	4%	-2	-12	30%	1%
CCN(CC(=O)Nc1ccc(NC(C)=O)cc1)C(=O)c1ccc(COc2ccc(C(C)(C)C)cc2)cc1	23µM*	?	-1	-51*	nt	nt
O=C1[C@@H]2Cc3c([nH]c4ccccc34)C(c3ccccc3)N2C(=O)CN1C1CCN(Cc2ccccc2)CC1 (stereo partly specified)	16µM*	16µM*	3	-66*	2.8µM*	?
CN(C)c1ccc(NC(=O)CSc2nc3ccccc3c(=O)n2C2CCCCC2)cc1	18µM*	?	2	-51*	-15%	-3%
Cc1c(NC(=O)c2cc(-c3cccs3)nc3ccccc23)c(=O)n(-c2ccccc2)n1C	21µM*	?	-1	-89*	-10%	-5%
SMILES	TDP1 cell noCPT	DT40 TDP1 CPT	LDHA inh	IL1B secr inh	RORg inh	Gal4-VP16 FLuc
COc1cc(C)c(C)cc1S(=O)(=O)n1nnc2ccccc21	nt	nt	4	nt	nt	nt
COc1cccc(-c2sc3cc(OC)c(OC)cc3c2-c2ccc(OCCN3CCCCC3)cc2)c1	13µM*	18µM*	-2	-11	nt	nt
Cc1cc(C)cc(NC(=O)CSc2nccn2-c2ccccc2)c1	23µM*	?	0	nt	nt	nt
N/C(Cc1ccc([N+](=O)[O-])cc1)=N\OC(=O)c1ccc2ccccc2c1	?	9.2µM*	-19	3	?	-13%
Cc1nc(CNC(=O)NCC(C)N2CCCCC2C)cs1 (stereo unspecified)	nt	nt	1	nt	nt	nt
Cc1nnc(SCC(=O)N2c3ccccc3Sc3ccccc32)n1N	1%	-2%	0	4	?	-1%
C/C(=C\C(=O)c1ccc(Cl)s1)N(C)C	8%	0%	2	-4	7.1µM*	?
CCC12CN(C(C)=O)CC(CC)(CN(C(C)=O)C1)C2=O	nt	nt	2	nt	nt	nt
Cc1cc(Nc2ccc(C(C)C)cc2)nc(-n2nc(C)cc2C)n1	0.82µM*	0.58µM*	1	nt	nt	nt
Cc1ccc(Nc2nc(Cl)c(C=O)s2)cc1Cl	?	?	-5	-102*	?	17%
O=C(Cc1ccc2c(c1)OCO2)NN=Cc1ccc([N+](=O)[O-])o1	12µM*	?	1	-61*	nt	nt
COc1cccc(C#Cc2cnc3c(c2)C(=O)N([C@@H](C)CO)C[C@H](C)[C@H](CN(C)C(=O)C2CCC2)O3)c1	13µM*	?	-10	-24	nt	nt
N#CC1=C(N)Oc2c(ccc3cccnc23)C1c1ccccc1 (stereo unspecified)	4.1µM*	5.2µM*	0	74	-25%	-4%
COc1cc(/C=N\NC(=O)C(C)(C)O)ccc1OC/C=C/c1ccccc1	-24%	?	0	-9	35µM*	?
Cc1cccc2nc(COc3ccc4ccccc4c3Br)cn12	23µM*	?	-1	66	8.9µM*	?
O=C(CCNS(=O)(=O)c1ccc(Br)cc1)NC1CCCCC1	-20%	-6%	-6	-13	25%	-6%
Cc1cc(C(=O)N(Cc2ccco2)Cc2cccs2)ccc1-n1cnnn1	nt	nt	2	nt	nt	nt
COc1ccccc1N(C)S(=O)(=O)c1ccc(C(=O)NCC2CCCCC2)cc1	18µM*	?	-2	0	nt	nt
O=C(NC(=Nc1nc2ccccc2o1)NC(=O)c1ccccc1)c1ccccc1	?	29%	-7	-16	-9%	22%
